# Inconclusive results are not listed. Activity calls are given as the source filed them. The calls were made as follows, unless noted: active = hit-call score of the fitted dose curve at least 0.9, where 1 is the maximum; inconclusive = response in the unintended direction; inactive = score below 0.9.
# What was measured:
# [1] = molecular target: Estrogen receptor beta (Homo sapiens) (UniProt Q92731); assay: OT_ER_ERbERb_1440: Odyssey Thera (OT) 24-hour HEK293T Protein-Complementation Assay for Estrogen Receptor-beta/-beta Homodimer (AID 2283380);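 also: scored as signal increase over DMSO baseline for both agonists and antagonists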
# In short: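 HEK293T cells stably expressing ER beta LBD (aa 310-547) homodimer fragment-complementation reporter, dosed 24 h. Cells formaldehyde-fixed, Draq5-stained; gain in nuclear (agonist) or nuclear plus cytoplasmic (antagonist) fluorescence versus DMSO read by laser scanning cytometry.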
# [2] = molecular target: Estrogen receptor (Homo sapiens) (UniProt P03372); assay: OT_ERa_GFPERaERE_0480: Odyssey Thera (OT) 8-hour HeLa Transcription Induction Assay for Estrogen Receptor (AID 2283381; active = hit-call score of the fitted dose curve at least 0.9, where 1 is the maximum; inactive = score below 0.9)
# In short: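 An 8 h HeLa transcription-induction format with a GFP reporter under ERE control, read by fluorescence microscopy; single endpoint fitted positively with DMSO as baseline.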
# [3] = molecular target: Estrogen receptor (Homo sapiens) (UniProt P03372); assay: OT_ERa_GFPERaERE_0120: Odyssey Thera (OT) 2-hour HeLa Transcription Induction Assay for Estrogen Receptor (AID 2283382)
# In short: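 Two-hour compound treatment of HeLa cells preceded microscopy imaging of an inducible fluorescent reporter. Image-based quantification gave one endpoint, analysed for signal increase relative to DMSO controls.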
# [4] = molecular target: Retinoic acid receptor RXR-alpha (Homo sapiens) (UniProt P19793); assay: OT_NURR1_NURR1RXRa_0480: Odyssey Thera (OT) 8-hour HEK293T Protein Complementation Assay for Nurr1/retinoid X receptor (RXR) (AID 2283385)
# In short: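 Gain in fluorescent complementation signal over DMSO, measured 8 hours after chemical dosing of human kidney HEK293T cells, indicated enhanced Nurr1–RXRα association.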
# [5] = molecular target: Retinoic acid receptor RXR-alpha (Homo sapiens) (UniProt P19793); assay: OT_NURR1_NURR1RXRa_1440: Odyssey Thera (OT) 24-hour HEK293T Protein Complementation Assay for Nurr1/retinoid X receptor (RXR) (AID 2283386)
# In short: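 Cell-based binding reporter: HEK293T cells, 24 h exposure, fluorescence-detected fragment complementation, DMSO as baseline.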
# [6] = molecular target: Peroxisome proliferator-activated receptor gamma (Homo sapiens) (UniProt P37231); assay: OT_PPARg_PPARgSRC1_1440: Odyssey Thera (OT) 24-hour Protein-Complementation Assay for Peroxisome Proliferator-activated Receptor Gamma/ SRC-1 Co-activator (AID 2283388)
# In short: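 Cells carrying the PPARg/SRC-1 fragment-complementation reporter receive compound for 24 hours, are fixed and counterstained with Draq5, then imaged. Increased nuclear relative to cytoplasmic YFP fluorescence above DMSO baseline indicates binding activity.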
# [7] = molecular target: Bile acid receptor (Homo sapiens) (UniProt Q96RI1); assay: OT_FXR_FXRSRC1_0480: Odyssey Thera (OT) 8-hour HEK293T Protein-Complementation Assay for Farnesoid X receptor/SRC-1 Co-activator (AID 2283383)
# In short: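 Readings were taken 8 h after dosing HEK293T cells in a split-reporter complementation format pairing FXR with SRC-1. Increased fluorescence relative to DMSO-treated wells defined activity.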
# [8] = molecular target: Bile acid receptor (Homo sapiens) (UniProt Q96RI1); assay: OT_FXR_FXRSRC1_1440: Odyssey Thera (OT) 24-hour HEK293T Protein-Complementation Assay for Farnesoid X receptor/SRC-1 Co-activator (AID 2283384)
# In short: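 Single endpoint, analysed for increased fluorescence against DMSO controls. HEK293T cells carrying FXR and SRC-1 linked to complementary reporter halves were exposed to chemicals for 24 h before reading.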
# [9] = molecular target: Peroxisome proliferator-activated receptor gamma (Homo sapiens) (UniProt P37231); assay: OT_PPARg_PPARgSRC1_0480: Odyssey Thera (OT) 8-hour Protein-Complementation Assay for Peroxisome Proliferator-activated Receptor Gamma / SRC-1 Co-activator (AID 2283387);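 also: nuclear to cytoplasmic split Venus YFP fluorescence ratio reporting PPARg SRC-1 interaction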
# In short: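 HEK293T transiently transfected with PPARg and SRC-1 fused to Venus YFP fragments, compounds 8 h at 37C. Fixed, Draq5-stained cells imaged; nuclear/cytoplasmic 488 nm fluorescence ratio over at least 350 cells per image; gain fitted versus DMSO.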
# [10] = CEETOX_H295R_OHPREG: CeeTox H295R High-throughput Steroidogenesis Assay for OH-Pregnenolone (OHPREG) (AID 2283434; active = hit-call score of the fitted dose curve at least 0.9, where 1 is the maximum; inactive = score below 0.9); conditions: actives raise or lower the signal
# In short: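 H295R, 10 uM forskolin pre-stim 48 h; test chemical 48 h, 0.1% DMSO final. MTBE extraction, reverse-phase C18 HPLC-ESI+ MS/MS of medium. Gain/loss vs DMSO; viability by MTT in same wells.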
# [11] = CEETOX_H295R_OHPROG: CeeTox H295R High-throughput Steroidogenesis Assay for OH-Progesterone (OHPROG) (AID 2283435; active = hit-call score of the fitted dose curve at least 0.9, where 1 is the maximum; inactive = score below 0.9;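 as to AC50: human adrenal H295R cells primed 48 h with 10 µM forskolin; 17alpha-hydroxyprogesterone secreted into medium measured by HPLC-MS/MS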); conditions: actives raise or lower the signal
# In short: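 Human adrenocortical H295R cells, passage 10 or lower, were treated with chemical for 48 h after forskolin priming, and hormone output in the medium was quantified by LC-MS/MS.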
# [12] = CEETOX_H295R_ANDR: CeeTox H295R High-throughput Steroidogenesis Assay for Androstenedione (ANDR) (AID 2283436; active = hit-call score of the fitted dose curve at least 0.9, where 1 is the maximum; inactive = score below 0.9;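 also: human H295R adrenal cells exposed for 48 h with androstenedione measured in medium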); conditions: actives raise or lower the signal
# In short: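 48 h chemical exposure, H295R cells, DMEM/F12 + ITS+ and Nu-Serum. Medium androstenedione: MTBE extraction, C18 reverse-phase HPLC, ESI+ MS/MS. Fit bidirectional vs DMSO; MTT viability in same wells.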
# [13] = CEETOX_H295R_11DCORT: CeeTox H295R High-throughput Steroidogenesis Assay for 11-Deoxycortisol (11DCORT) (AID 2283432; active = hit-call score of the fitted dose curve at least 0.9, where 1 is the maximum; inactive = score below 0.9); conditions: actives raise or lower the signal
# In short: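 H295R cells prestimulated 48 h with 10 uM forskolin, then exposed 48 h to chemical in 0.1% DMSO. 11-Deoxycortisol in medium quantified by HPLC-MS/MS after MTBE extraction; bidirectional fit versus DMSO. MTT viability read in same wells.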
# [14] = CEETOX_H295R_CORTIC: CeeTox H295R High-throughput Steroidogenesis Assay for Corticosterone (CORTIC) (AID 2283437; active = hit-call score of the fitted dose curve at least 0.9, where 1 is the maximum; inactive = score below 0.9;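 also: corticosterone secreted into medium quantified by mass spectrometry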); conditions: actives raise or lower the signal
# In short: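 48 h forskolin (10 uM) prestim, then 48 h chemical exposure, final DMSO 0.1%. Readout: corticosterone in medium by LC-MS/MS after MTBE extraction. Gain/loss fit vs DMSO; MTT viability in same wells.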
# [15] = CEETOX_H295R_CORTISOL: CeeTox H295R High-throughput Steroidogenesis Assay for Cortisol (AID 2283438; active = hit-call score of the fitted dose curve at least 0.9, where 1 is the maximum; inactive = score below 0.9;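 also: cortisol secreted into medium quantified by LC-MS/MS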); conditions: actives raise or lower the signal
# In short: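 Steroidogenesis in H295R, per modified OECD 456: 48 h forskolin (10 uM), then 48 h exposure, 0.1% DMSO. Cortisol by extraction and tandem MS; viability by MTT (570/650 nm); cytotoxic chemicals diluted and re-tested.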
# [16] = molecular target: Agonist Androgen Response Element (ARE), AR (gene 367) (UniProt P10275); assay: OT_AR_ARELUC_AG_1440: Odyssey Thera (OT) 24-hour CHO-K1 Luciferase Assay for Agonist Androgen Response Element (ARE) (AID 2283379)
# In short: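 Gain-of-signal reporter endpoint: cells (CHO-K1, hamster) are treated 24 h, luciferin/ATP reagent added, and luminescence compared with DMSO baseline.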
# Estrogen receptor (Homo sapiens), sequence (P03372 whole entry, looked up): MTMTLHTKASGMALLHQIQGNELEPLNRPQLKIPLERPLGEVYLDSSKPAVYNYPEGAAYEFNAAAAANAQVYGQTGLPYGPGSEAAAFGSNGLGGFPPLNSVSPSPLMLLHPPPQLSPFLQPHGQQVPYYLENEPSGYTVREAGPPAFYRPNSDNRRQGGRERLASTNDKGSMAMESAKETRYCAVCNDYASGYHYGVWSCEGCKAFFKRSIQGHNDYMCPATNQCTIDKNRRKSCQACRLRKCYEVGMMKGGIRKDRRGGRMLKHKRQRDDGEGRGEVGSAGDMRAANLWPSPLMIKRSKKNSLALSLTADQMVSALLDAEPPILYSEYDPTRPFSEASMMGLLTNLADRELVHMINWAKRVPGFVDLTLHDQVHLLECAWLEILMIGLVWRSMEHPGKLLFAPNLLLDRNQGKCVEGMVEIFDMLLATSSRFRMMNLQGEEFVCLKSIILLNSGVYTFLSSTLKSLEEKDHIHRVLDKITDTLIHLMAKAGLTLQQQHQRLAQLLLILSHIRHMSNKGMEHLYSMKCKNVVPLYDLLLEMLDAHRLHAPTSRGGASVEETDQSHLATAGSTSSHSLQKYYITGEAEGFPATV
# Peroxisome proliferator-activated receptor gamma (Homo sapiens), sequence (P37231 whole entry, looked up, the tested form may be a part): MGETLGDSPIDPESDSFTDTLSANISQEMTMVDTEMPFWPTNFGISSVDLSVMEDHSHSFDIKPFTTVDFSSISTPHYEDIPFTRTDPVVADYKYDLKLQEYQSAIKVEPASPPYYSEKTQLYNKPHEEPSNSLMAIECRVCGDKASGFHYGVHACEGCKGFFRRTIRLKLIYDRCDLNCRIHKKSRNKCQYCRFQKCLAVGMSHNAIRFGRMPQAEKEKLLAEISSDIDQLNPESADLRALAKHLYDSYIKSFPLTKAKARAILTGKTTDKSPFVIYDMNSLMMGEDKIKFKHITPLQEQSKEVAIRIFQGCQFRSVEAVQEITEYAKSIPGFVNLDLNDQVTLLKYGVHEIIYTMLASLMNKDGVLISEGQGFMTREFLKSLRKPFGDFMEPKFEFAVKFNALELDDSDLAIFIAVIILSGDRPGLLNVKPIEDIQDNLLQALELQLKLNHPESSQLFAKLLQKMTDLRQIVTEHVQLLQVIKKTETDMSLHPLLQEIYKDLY
# Bile acid receptor (Homo sapiens), sequence (Q96RI1 whole entry, looked up): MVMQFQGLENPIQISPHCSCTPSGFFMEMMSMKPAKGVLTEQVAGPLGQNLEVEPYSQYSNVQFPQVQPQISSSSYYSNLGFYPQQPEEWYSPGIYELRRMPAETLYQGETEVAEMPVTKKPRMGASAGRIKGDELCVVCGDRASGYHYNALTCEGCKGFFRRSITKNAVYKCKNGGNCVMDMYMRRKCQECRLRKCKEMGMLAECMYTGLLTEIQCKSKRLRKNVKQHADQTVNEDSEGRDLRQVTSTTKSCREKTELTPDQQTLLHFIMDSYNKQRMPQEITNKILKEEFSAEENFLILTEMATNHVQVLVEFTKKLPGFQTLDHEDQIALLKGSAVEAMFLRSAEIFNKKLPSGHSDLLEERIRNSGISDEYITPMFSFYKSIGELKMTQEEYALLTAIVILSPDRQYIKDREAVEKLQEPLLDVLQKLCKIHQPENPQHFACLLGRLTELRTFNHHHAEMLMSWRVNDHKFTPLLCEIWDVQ
# Retinoic acid receptor RXR-alpha (Homo sapiens), sequence (P19793 whole entry, looked up, the tested form may be a part): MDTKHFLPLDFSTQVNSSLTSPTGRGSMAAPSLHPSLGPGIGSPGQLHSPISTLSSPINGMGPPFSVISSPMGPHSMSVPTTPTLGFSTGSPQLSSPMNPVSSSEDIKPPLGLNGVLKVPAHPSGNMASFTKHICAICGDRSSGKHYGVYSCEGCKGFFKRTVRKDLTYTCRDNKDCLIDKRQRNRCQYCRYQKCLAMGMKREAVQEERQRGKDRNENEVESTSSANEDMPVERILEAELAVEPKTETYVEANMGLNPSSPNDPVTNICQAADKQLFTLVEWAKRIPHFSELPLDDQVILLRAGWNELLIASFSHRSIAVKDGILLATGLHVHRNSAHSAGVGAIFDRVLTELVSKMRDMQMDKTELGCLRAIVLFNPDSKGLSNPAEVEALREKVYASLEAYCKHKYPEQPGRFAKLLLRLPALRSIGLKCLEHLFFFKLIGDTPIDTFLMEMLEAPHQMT
# Estrogen receptor beta (Homo sapiens), sequence (Q92731 whole entry, looked up, the tested form may be a part): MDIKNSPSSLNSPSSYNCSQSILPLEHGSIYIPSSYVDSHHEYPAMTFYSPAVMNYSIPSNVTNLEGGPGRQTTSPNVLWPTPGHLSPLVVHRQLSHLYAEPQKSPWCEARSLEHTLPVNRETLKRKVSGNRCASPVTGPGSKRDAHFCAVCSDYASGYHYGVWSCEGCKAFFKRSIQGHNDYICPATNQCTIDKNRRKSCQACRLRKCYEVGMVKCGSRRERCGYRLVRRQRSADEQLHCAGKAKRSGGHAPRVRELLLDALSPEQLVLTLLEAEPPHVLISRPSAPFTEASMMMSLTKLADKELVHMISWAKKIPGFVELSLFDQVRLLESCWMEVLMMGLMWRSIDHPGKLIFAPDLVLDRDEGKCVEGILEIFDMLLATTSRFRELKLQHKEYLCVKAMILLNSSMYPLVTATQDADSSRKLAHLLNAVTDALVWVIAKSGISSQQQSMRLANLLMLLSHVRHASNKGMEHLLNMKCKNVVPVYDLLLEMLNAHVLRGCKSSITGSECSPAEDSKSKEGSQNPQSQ
# Agonist Androgen Response Element (ARE), AR (gene 367), sequence (P10275 whole entry, looked up): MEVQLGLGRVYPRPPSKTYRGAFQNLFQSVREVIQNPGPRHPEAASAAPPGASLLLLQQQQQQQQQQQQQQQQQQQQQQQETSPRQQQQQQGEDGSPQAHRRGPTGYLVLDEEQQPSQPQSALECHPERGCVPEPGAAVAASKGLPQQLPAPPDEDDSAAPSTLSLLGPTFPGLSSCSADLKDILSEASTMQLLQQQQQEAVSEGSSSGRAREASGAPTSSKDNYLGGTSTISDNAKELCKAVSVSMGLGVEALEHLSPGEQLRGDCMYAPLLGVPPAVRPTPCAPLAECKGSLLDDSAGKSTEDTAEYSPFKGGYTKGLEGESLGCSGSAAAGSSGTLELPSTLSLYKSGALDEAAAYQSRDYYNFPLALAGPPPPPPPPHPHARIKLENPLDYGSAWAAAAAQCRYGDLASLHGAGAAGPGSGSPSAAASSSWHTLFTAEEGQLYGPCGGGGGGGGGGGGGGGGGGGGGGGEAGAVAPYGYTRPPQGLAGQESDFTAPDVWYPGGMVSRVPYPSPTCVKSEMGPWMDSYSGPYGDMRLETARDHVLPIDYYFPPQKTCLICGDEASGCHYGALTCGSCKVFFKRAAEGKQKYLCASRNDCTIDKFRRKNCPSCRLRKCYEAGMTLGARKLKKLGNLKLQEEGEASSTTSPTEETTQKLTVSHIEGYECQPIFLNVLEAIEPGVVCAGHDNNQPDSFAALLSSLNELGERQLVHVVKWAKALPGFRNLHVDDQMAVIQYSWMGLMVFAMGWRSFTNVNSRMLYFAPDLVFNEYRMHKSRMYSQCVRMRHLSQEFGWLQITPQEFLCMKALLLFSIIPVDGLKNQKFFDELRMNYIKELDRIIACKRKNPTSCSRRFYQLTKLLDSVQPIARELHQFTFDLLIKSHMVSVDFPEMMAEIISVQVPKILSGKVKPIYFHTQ
smiles,measurement,setting,value
CCCCCCCC/C=C\CCCCCCCC(=O)OC[C@@H](O)[C@H]1OC[C@H](O)[C@H]1O,outcome,[1],inactive
same,outcome,[2],inactive
same,outcome,[3],inactive
same,outcome,[4],inactive
same,outcome,[5],inactive
same,outcome,[6],inactive
O=C(O)[C@H](O)[C@@H](O)C(=O)O,outcome,[1],inactive
same,outcome,[2],inactive
same,outcome,[3],inactive
same,outcome,[7],inactive
same,outcome,[8],inactive
same,outcome,[4],inactive
same,outcome,[5],inactive
same,outcome,[9],inactive
same,outcome,[6],inactive
O=S1(=O)CCCO1,AC50,[1],17.5 µM (active)
same,outcome,[2],inactive
same,outcome,[3],inactive
same,outcome,[4],inactive
same,outcome,[5],inactive
same,outcome,[6],inactive
OCc1c[nH]c2ccccc12,outcome,[10],inactive
same,AC50,[11],15.8 µM (active)
same,outcome,[12],inactive
CC(C)CC(C)O (stereo not drawn),outcome,[1],inactive
same,outcome,[2],inactive
same,outcome,[3],inactive
same,outcome,[7],inactive
same,outcome,[4],inactive
same,outcome,[5],inactive
same,outcome,[6],inactive
OC[C@H]1O[C@@](CO)(O[C@H]2O[C@H](CO)[C@@H](O)[C@H](O)[C@H]2O)[C@@H](O)[C@@H]1O,outcome,[1],inactive
same,outcome,[2],inactive
same,outcome,[3],inactive
same,outcome,[8],inactive
same,outcome,[4],inactive
same,outcome,[5],inactive
same,outcome,[6],inactive
C=CN1CCCC1=O,outcome,[2],inactive
same,outcome,[3],inactive
same,outcome,[4],inactive
same,outcome,[5],inactive
same,outcome,[9],inactive
same,outcome,[6],inactive
CC(=O)c1ccccc1,outcome,[2],inactive
same,outcome,[3],inactive
same,outcome,[4],inactive
same,outcome,[5],inactive
same,outcome,[6],inactive
O=C(O)c1ccc2c(c1)nc(C(=O)NC1CCN(C3CC3)CC1)n2Cc1cc(-c2ccc(Cl)s2)on1,outcome,[1],inactive
same,outcome,[2],inactive
same,outcome,[3],inactive
same,outcome,[7],inactive
same,outcome,[8],inactive
same,outcome,[4],inactive
same,outcome,[5],inactive
same,outcome,[9],inactive
same,outcome,[6],inactive
Cc1ncc([C@@H](CCCCCCc2ccc3c(n2)NCCC3)CC(=O)O)cn1,outcome,[1],inactive
same,outcome,[2],inactive
same,outcome,[3],inactive
same,outcome,[8],inactive
same,outcome,[4],inactive
same,outcome,[5],inactive
same,outcome,[6],inactive
same,outcome,[10],inactive
O=C(O)CO,outcome,[1],inactive
same,outcome,[2],inactive
same,outcome,[3],inactive
same,outcome,[5],inactive
same,outcome,[6],inactive
OCC(CO)(CO)CO,outcome,[1],inactive
same,outcome,[2],inactive
same,outcome,[3],inactive
same,outcome,[5],inactive
same,outcome,[6],inactive
CCCCCCCC1CCC(=O)O1 (stereo not drawn),outcome,[1],inactive
same,outcome,[2],inactive
same,outcome,[3],inactive
same,outcome,[4],inactive
same,outcome,[6],inactive
same,outcome,[10],inactive
same,outcome,[11],inactive
NC(N)=O,outcome,[1],inactive
same,outcome,[2],inactive
same,outcome,[3],inactive
same,outcome,[4],inactive
same,outcome,[5],inactive
same,outcome,[9],inactive
same,outcome,[6],inactive
C[C@@H](Oc1ccc(CNC(=O)c2cccnc2Oc2ccc3c(c2)OCO3)c(F)c1)C(=O)O,outcome,[1],inactive
same,outcome,[2],inactive
same,outcome,[3],inactive
same,outcome,[7],inactive
same,outcome,[4],inactive
same,outcome,[5],inactive
same,outcome,[6],inactive
same,outcome,[13],inactive
same,outcome,[10],inactive
same,outcome,[11],inactive
same,outcome,[14],inactive
same,outcome,[15],inactive
Cn1cc[nH]c1=S,outcome,[1],inactive
same,outcome,[2],inactive
same,outcome,[3],inactive
same,outcome,[4],inactive
same,outcome,[5],inactive
same,outcome,[6],inactive
CCCCN1C(=O)[C@@H]([C@H](O)C2CCCCC2)NC(=O)C12CCN(Cc1ccc(Oc3ccc(C(=O)O)cc3)cc1)CC2,outcome,[1],inactive
same,outcome,[2],inactive
same,outcome,[3],inactive
same,outcome,[4],inactive
same,outcome,[5],inactive
same,outcome,[9],inactive
same,outcome,[6],inactive
O=C(O)c1cccc(C(=O)O)c1,outcome,[2],inactive
same,outcome,[3],inactive
same,outcome,[7],inactive
same,outcome,[8],inactive
same,outcome,[6],inactive
CCCCOC(=O)c1ccccc1,outcome,[16],inactive
same,outcome,[2],inactive
same,outcome,[3],inactive
same,outcome,[4],inactive
same,outcome,[5],inactive
same,outcome,[6],inactive
OCCNCCO,outcome,[2],inactive
same,outcome,[3],inactive
same,outcome,[4],inactive
same,outcome,[5],inactive
NC(=O)NN=Cc1ccc([N+](=O)[O-])o1,outcome,[1],inactive
same,outcome,[2],inactive
same,outcome,[3],inactive
same,outcome,[4],inactive
same,outcome,[5],inactive
same,outcome,[9],inactive
same,outcome,[6],inactive
CC1(C)C(=O)N(Cl)C(=O)N1Cl,outcome,[2],inactive
same,outcome,[3],inactive
same,outcome,[4],inactive
same,outcome,[5],inactive
same,outcome,[6],inactive
CCc1cccc(CC)c1N,outcome,[16],inactive
same,outcome,[1],inactive
same,outcome,[2],inactive
same,outcome,[3],inactive
same,outcome,[4],inactive
same,outcome,[5],inactive
